Compound activity from PubChem BioAssay.
TDP1 cell CPT: qHTS for Inhibitors of human tyrosyl-DNA phosphodiesterase 1 (TDP1): qHTS in cells in presence of CPT. chicken DT40 Tdp1-/-;hTDP1 cells + 20 nM CPT, ATP luminescence, 48 h. Potency, µM (highest dose often 46.2 µM), hits mostly inhibitors. 12% of 420,000 active. AID 686979, 2013; further: nearly all actives have a fitted effect of over 55% in size
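Cell growth measured by CellTiter-Glo luminescence after a minimum 48 h, 37 C compound exposure with 20 nM CPT in Tdp1-knockout DT40 cells stably expressing hTDP1, seeded 400/well; qHTS titration format.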
ELG1 DNA repair: qHTS screen for small molecules that inhibit ELG1-dependent DNA repair in human embryonic kidney (HEK293T) cells expressing luciferase-tagged ELG1; Potency, µM (series often up to 46.1 µM), actives largely listed as inhibitors; HEK293T ELG1-luciferase reporter, luminescence, 16 h; DNA damage induced by 5-fluorouridine; 2.3% of 330,000 active; further: nearly all actives have a fitted effect of over 55% in size
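Cells (2,000 per well) received 5-fluorouridine plus test compound or DMSO and were incubated 16 hr at 37 °C, 5% CO2. Luciferase activity was read by luminescence 30 min after ONE-Glo addition; signal suppression marked inhibition of damage-induced ELG1 function.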
HT1080 IDH1KD tx: qHTS for induction of synthetic lethality in tumor cells producing 2HG: qHTS for the HT-1080-IDH1KD cell line; 2% of 360,000 active; AID 686971, 2013; Potency, µM (highest dose often 46.1 µM), usual class: cytotoxic; HT-1080 IDH1 knockdown viability, ATP luminescence, 48 h
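After a 2 h attachment period, IDH1KD HT-1080 cells took pin-transferred compound for 48 h at 37 °C; ATP-based luminescence after 10 min room-temperature reagent incubation reported viability.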
HT1080-NT tox: qHTS for induction of synthetic lethality in tumor cells producing 2HG: qHTS for the HT-1080-NT fibrosarcoma cell line; HT-1080-NT fibrosarcoma viability, CellTiter-Glo ATP luminescence, 48 h; Potency, µM (doses to about 46.1 µM), hits mostly cytotoxic; 1.6% of 360,000 active;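 further: NT is the 2HG producing partner of a matched IDH1 knockdown line; nearly all actives have a fitted effect of over 55% in size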
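Fibrosarcoma NT cells, 750 per well in 5% FBS RPMI, were exposed to compound for 48 hours. Viability: CellTiter-Glo luminescence.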
IL-1B inflam inh: qHTS for Inhibitors of Inflammasome Signaling: IL-1-beta AlphaLISA Primary Screen | THP-1 LPS/ATP IL-1B secretion, AlphaLISA, 16 h; hits give low values | activity change, % at 57.5 µM | 4.7% of 360,000 active; in the data active means activity change below about -50%; inconclusive means mostly about -30% to -49%
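THP-1 cells pretreated 1 hr with compounds (up to 57.5 uM final), then stimulated with LPS (250 ng/mL final) plus ATP (1.25 mM final); secreted IL-1B measured by AlphaLISA after 16 hr, decreased signal indicating inhibition.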
TDP1 cell noCPT: qHTS for Inhibitors of human tyrosyl-DNA phosphodiesterase 1 (TDP1): qHTS in cells in absence of CPT. 15% of 420,000 active. DT40 Tdp1-/- hTDP1 cells, no CPT, ATP luminescence, 48 h. Potency, µM (doses to about 46.2 µM), hits mostly inhibitors; further: nearly all actives have a fitted effect of over 55% in size
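Chicken DT40 Tdp1-/- cells complemented with human TDP1, screened without camptothecin (DMSO vehicle only), 400 cells/well. Compounds pin-transferred, cells incubated at 37 °C for at least 48 hr. Growth read as ATP-dependent luminescence (CellTiter-Glo, 30 min at RT).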
A number is an active result; - = inactive; ? = inconclusive; . = no result given; ! = not confirmed by another sample. Rows were chosen to be rich in hits. Some 19% of all compounds tested hit in one or more screens of this group. Unless noted, the call rests on the fitted dose curve; in most records, active means well fitted curve in the direction sought with a large enough effect; inconclusive means small, poorly fitted or top-dose-only effect, or another doubt; inactive means no such curve, though single readings can be large; an effect the other way counts as inactive or inconclusive.

SMILES	TDP1 cell CPT	ELG1 DNA repair	HT1080 IDH1KD tx	HT1080-NT tox	IL-1B inflam inh	TDP1 cell noCPT
COCCCNC(=O)CC1C[C@H](C(=O)N2CCCCC2)[C@@]2(C)c3[nH]c4ccc(OC)cc4c3CCN2C1=O (some centres undefined)	-	-	-	-	-	-
COc1ccc(C(CC(=O)Nc2cccc(C)c2C)N2Cc3ccccc3C2=O)cc1 (centres undefined)	13µM	.	.	.	.	16µM
Cc1ccc(Cl)cc1NC(=O)COC(=O)CSc1ccccc1	-	-	-	-	-	-
O=C(CCC1N=C2c3ccccc3N=C(SCc3cccc(F)c3)N2C1=O)NC1CCCCC1 (centres undefined)	-	.	.	.	.	-
Cc1ccc2nc(NC(=O)CN(C)S(=O)(=O)c3ccc(Br)s3)sc2c1	?	?	-	?	-	?
CC(C)(c1ccccc1)c1ccc(OCCCN2CCNCC2)cc1	5.8µM	-	21µM	-	-80	7.3µM
CCCOc1ccc(NC(=O)CC2C(=O)N(c3ccccc3)C(=O)N2Cc2ccc(F)cc2)cc1 (centres undefined)	16µM	.	.	.	.	21µM
O=C(CSc1ccc(-c2ccc(F)cc2)nn1)NCCc1ccccc1	-	-	-	-	-	-
CCc1cccc(N(C)C(N)=Nc2cccc3ccccc23)c1	11µM!	-	-	?	-	15µM!
O=C(c1ccc([N+](=O)[O-])cc1)N1CCSC1c1cccc(Cl)c1 (centres undefined)	-	-	?	-	?	-
CCCC(=O)N(c1ccc2oc(=O)sc2c1)S(=O)(=O)c1cccs1	?	?	-	?	-	?
COc1ccc(Cl)cc1NC(=O)CSC1=Nc2ccccc2C2=NC(CC(=O)NCc3cccs3)C(=O)N12 (centres undefined)	?	.	.	.	.	23µM
COc1cc(OC)cc(C(=O)N[C@H](C(=O)OCC(=O)N2CCN(S(=O)(=O)c3ccc(C)cc3)CC2)C(C)C)c1	-	.	-	-	-	-
Cc1ccc(-c2cc(C(F)F)n3ncc(C(=O)N4CCCc5ccccc54)c3n2)cc1	?	-	-	-	-	-
Cc1nnc(N2CCN(c3ccccc3)CC2)[nH]c1=O	5.2µM	-	-	-	-	5.8µM
O=C(CN1CCCCCCC1)N/N=C/c1ccc(F)c(F)c1	-	-	-	-	-	-
CCn1cc(C(=O)NCc2cccnc2)c(=O)c2cc(F)c(N3CCN(C(=O)c4ccco4)CC3)cc21	21µM	21µM	-	-	-	21µM
C/C(=N/NC(=O)c1cccs1)c1c(C)[nH]n(-c2nc3ccccc3s2)c1=O	3.7µM	?	2.6µM	2.3µM	-	2.3µM
COc1ccc(C(=O)NC(=S)Nc2ccc(CN3CCOCC3)cc2)cc1OC	?	-	-	-	?	21µM
Cc1cc(C)cc(C(=O)NCC(c2ccc(N(C)C)cc2)N2CCCC2)c1 (centres undefined)	15µM	.	.	.	.	16µM
CC12CCC(=O)C=C1CCC1C2C(O)CC2(C)C1CCC2(O)C(=O)CO (centres undefined)	-	-	-	-	?	?
COC(=O)c1sc2nc(CN3CCN(c4cccc(C(F)(F)F)c4)CC3)[nH]c(=O)c2c1C	-	-	-	-	-	-
O=C(Cn1c(=O)oc2cc(S(=O)(=O)N3CCCC3)ccc21)N1CCCC1	-	-	-	-	-	-
O=C(CCC1N=C2c3ccccc3N=C(SCc3ccccc3Cl)N2C1=O)NCc1cccs1 (centres undefined)	?	.	.	.	.	21µM
CCOc1ccc(CNC(=O)C2CCN(Cc3cc4ccccc4n3Cc3ccccc3C)CC2)cc1	13µM	.	.	.	.	23µM
CCC(C)NC(=O)c1ccc(NC(=O)C2=C(C)OCCS2)cc1 (centres undefined)	-	-	-	-	-	-
CC(C)C(=O)NC(c1cccc([N+](=O)[O-])c1)c1ccc2cccnc2c1O (centres undefined)	4.6µM	?	?	-	-	4.6µM
